TCR act – T cell receptor activation | primary human leukocytes, anti-CD3, IL-2 HTRF, 48 h | Potency, µM (highest dose often 9.22 µM), inactives show top-dose activation of IL-2 secretion, most hits filed as activators | 330,000 tested, under 10 active | AID 504894; further: % of control where 0% means no effect
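HTRF read-out of IL-2 secretion: europium cryptate donor excited at 320nm, d2 acceptor emission at 665nm. Cells were primary human leukocytes incubated 48 hr with compounds and a-CD3 beads, supplying TCR signal only.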
uPA generation – blocks generation of uPA at the cell surface; cell surface uPA generation assay, qHTS; 330,000 tested, 0.31% active; Potency, µM (titrated, usually from 38.3 µM), without a hit: at the top dose activity change, negative = inhibition, usual class: inhibitors; active means well fitted inhibition curve with a large enough effect; inconclusive means small, poorly fitted or top-dose-only effect; inactive means no such curve, though single readings can be large or run the other way; tested in mouse RAW 264.7 cells; further: potency means the concentration at half of the fitted maximal effect; on the % scale 0 is the no-effect control and ±100 the full control effect; nearly all actives have a fitted effect of over 55% in size
IL-2 act – activators of IL-2; 360,000 tested, 0.065% active; IL-2 activation reporter assay, cell-based qHTS; stimulated with anti-CD3/CD4/CD28 beads; in transgenic mouse T cells; activation, % (series mostly up to about 46 µM); in the data active means activation above about 50%; inconclusive means mostly about 30% to 49%; further: 0% is about no effect
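Readout is EGFP and DsRed signal by fluorescent plate cytometry after 18 h at 37 degrees C. Transgenic mouse T cells (750/well) received compound for 60 min before bead stimulation (anti-CD3, anti-CD4, anti-CD28); memory T cells served as non-tolerant control.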
p53 reactivation – re-activators of mutant p53; H1299 p53-A138V BP100-luciferase reporter, luminescence, 24 h; Potency, µM (series often up to 92.2 µM), for the others: at the top dose activity change, positive = activation, actives largely listed as activators; 320,000 tested, 0.063% active; AID 504706; further: potency means the concentration at half of the fitted maximal effect; % of control where 0% means no effect; nearly all actives have a fitted effect of over 45% in size
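p53-null H1299 cells stably carrying temperature-sensitive p53-A138V and a BP100-luciferase reporter were pinned with compounds (4-point, 1:5 series) and held 24 hrs at 37 deg C. Luminescence was read 10 min after detection reagent.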
BRCA1 expr act – increases BRCA1 expression. 380,000 tested, 1.1% active. Potency, µM (series often up to 46.1 µM), inactives show top-dose activation, most hits filed as activators. MCF7-BRCA1-FFLuc reporter, luminescence, 48 h; response scale: scaled: vehicle 0%, 10 µM genistein 100%; further: potency means the concentration at half of the fitted maximal effect; nearly all actives have a fitted effect of over 80% in size
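Luminescence from a BRCA1-driven firefly luciferase in MCF7 cells was the read-out, taken 15 min after substrate addition following 48 h compound exposure at 37 °C. Data were normalized to a 10 microM genistein control and DMSO vehicle.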
Starred values were filed as active, the others as inactive; ? = inconclusive; nt = not tested or not shown; [ ] = dose if it differs, or a comment. Compounds with a hit are over-represented: about 1.4% of the library has one in this group of screens. Unless noted, the call rests on the fitted dose curve; in most records, active means well fitted curve in the direction sought with a large enough effect; inconclusive means small, poorly fitted or top-dose-only effect, or another doubt; inactive means no such curve, though single readings can be large; an effect the other way counts as inactive or inconclusive.

SMILES	TCR act	uPA generation	IL-2 act	p53 reactivation	BRCA1 expr act
COc1ccc(N=Nc2ccc(CO)cc2)cc1	-1%	-22%	-4	nt	?
Cc1nc(COC(=O)c2c(C)nn(-c3ccccc3)c2C)cs1	3%	0%	-2	14%	13µM*
Cc1ccc(COc2ccc(C)nc2[N+](=O)[O-])cc1	7%	-5%	0	?	4.5µM*
COc1ccc2c(c1)C=C/C2=C\c1ccc(N(C)C)cc1	nt	nt	nt	nt	4%
CC(=O)c1ccc(NC(=O)Nc2cccc3ccccc23)cc1	2%	-7%	5	13%	4µM*
COc1cccc(C2CC(=O)Nc3c2c(=O)n(C)c2nc4ccccc4n32)c1 (centres undefined)	nt	nt	nt	nt	17%
Cc1c(N)ccc(-n2nc3ccccc3n2)c1C	-3%	3%	-2	nt	11µM*
CC1=C(C(=O)Nc2ccccc2)C(c2cccnc2)n2nc(SCc3ccccc3Cl)nc2N1 (centres undefined)	nt	nt	nt	nt	-6%
O=C(NN=C1CCCCCC1)c1cccs1	8%	-1%	-2	40µM*	?
N/C(=N\C(=S)Nc1ccc2c(c1)OCO2)c1ccccc1	nt	nt	1	nt	4.5µM*
CCn1cc(C(=O)N2CCN(c3ccccc3)CC2)c(=O)c2cc(S(=O)(=O)N3CCC(C)CC3)ccc21	nt	nt	nt	nt	0%
O=C(NCCCCc1ccccc1)c1cccc(Br)c1	2%	4%	0	0%	39%
CCC1CCCCN1C(=O)CSc1nnc(-c2ccco2)o1 (centres undefined)	1%[46.1 µM]	-4%	-1	?	3.2µM*
COc1ccc(-c2noc(CN(C(=O)Cc3ccc(C)cc3)C(C)C)n2)cc1	nt	nt	nt	nt	-25%
CCn1c(-c2cc(-c3ccc(C)cc3)nc3ccccc23)n[nH]c1=S	-4%	-5%	-2	0%	12%
Cc1c(C#N)c(NC(=O)COC(=O)c2cc(Cl)c3c(c2)OCCCO3)n(Cc2ccco2)c1C	nt	nt	nt	nt	12%
CNc1nc(-c2ccc3c(c2)CCN3C(=O)c2ccccc2F)c(C)s1	-1%	3%	-2	-2%	?
C#CCn1c(C)cc(C)c(S(=O)(=O)c2ccccc2)c1=O	1%	2%	0	19%	13µM*
COc1ccc(Oc2nccc(-c3ccc(F)cc3)c2C#N)cc1	2%	-7%	5	2%	42%
CN1/C(=C/C=C(C#N)C#N)C(C)(C)c2ccccc21	2%	1%	115*	2%	2%
CNC(=S)N/N=C/c1ccc(N(C)C)cc1	-6%	-2%	0	3%	?
Cn1c(SCc2ccc(F)cc2)nnc1-c1ccccn1	0%	-4%	1	?	4.5µM*
COc1cc(NC(=O)c2ccc(F)cc2)ccc1NC(=O)c1cc2ccccc2o1	3%	-13%	0	nt	0%
COc1ccccc1N1CCN(S(=O)(=O)CCNC(=O)c2ccco2)CC1	nt	nt	2	nt	-5%
O=c1[nH]c2ccccc2nc1Cc1ccccc1	-2%	2%	0	-9%	23%
SMILES	TCR act	uPA generation	IL-2 act	p53 reactivation	BRCA1 expr act
CCN(CC)CCCOc1cc2nc(N3CCCN(C)CC3)nc(NC3CCN(C)CC3)c2cc1OC	nt	nt	nt	nt	-27%
COc1ccc(OC)c(S(=O)(=O)N/N=C\c2ccc3c(c2)OCO3)c1	0%	4%	-2	6%	13µM*
Cc1cc(C)c2nc(NCCCNC(=S)NCCCN(C)C)c(C#N)cc2c1	1%	?	-1	-10%	-81%
COc1cc(OC)c2c(-c3cccc(-c4ccoc4)c3)cc(=O)oc2c1	2%[46.1 µM]	10µM*	-1	0%	-28%
CCN(CC)c1nc(NC2CCN(C)CC2)c2cc(OC)c(OC)cc2n1	nt	nt	nt	nt	-11%
Cc1ccc2oc(C(=O)Nc3ccc(S(=O)(=O)Nc4onc(C)c4C)cc3)c(C)c2c1	-7%	2%	4	11%	11µM*
NC(=O)NCCC1=CCCCC1	14%	-4%	2	0%	5%
N/C(=N\N=C\c1ccc([N+](=O)[O-])cc1)c1nonc1N	3%	1%	0	9%	?
Cc1ccc2c(c1)c1c(c(=O)n(-c3cccc(Cl)c3)c(=O)n1CC(=O)N1CCCC1)n2C	nt	nt	nt	nt	11%
Cc1ccc(CNC(=O)c2ccc3c(c2)N(Cc2cccc(Cl)c2)C(=O)CS3)cc1	nt	nt	nt	nt	-37%
CCOc1ccc(NC(=O)Cn2cc(C(=O)c3ccc(OCC)cc3)c(=O)c3cc4c(cc32)OCCO4)cc1	nt	nt	nt	nt	8%
CCSc1nnc(NC(=O)c2ccccc2)s1	7%	-4%	0	?	78%
CCC(=O)c1ccc(OCc2ccccc2)c(OC)c1	-1%[46.1 µM]	-7%	0	?	6.3µM*
CCCN(CCC)c1nc(N)nc(C#N)n1	nt	nt	nt	nt	0%
Cc1cc(C(=O)COC(=O)c2ccc(Cl)c(S(N)(=O)=O)c2)c(C)n1CC1CCCO1 (centres undefined)	-4%	-7%	-1	19%	11µM*
C(=C\c1nc(-c2cccnc2)no1)/c1ccccc1	4%	4%	0	5%	2.8µM*
CC12CCC(C(=O)Nc3nccs3)(OC1=O)C2(C)C (centres undefined)	2%	-1%	-1	-4%	11%[1.84 µM]
Cc1cccc(-c2noc(C3CCCCC3)n2)c1	-4%	2%	-2	nt	4.5µM*
Cc1cccc(-c2noc(-c3cccnc3NCc3ccco3)n2)c1	nt	nt	nt	nt	-1%
CCN(CC)CCCCNc1ncc2cc(-c3cc(OC)cc(OC)c3)c(NC(=O)NC(C)(C)C)nc2n1	-4%	7.1µM*	0	nt	-38%
Cc1ccc2oc(Nc3nc(-c4ccccc4)cc(=O)[nH]3)nc2c1	16%	-16%	1	14%	3.5µM*
Cc1ccc(CSc2nc3ccncc3n2Cc2nc(-c3ccccc3C)oc2C)cc1	nt	nt	nt	nt	0%
CC1CCCN(c2ncnc3c2nc2n3CCCCC2)C1 (centres undefined)	nt	nt	nt	nt	11µM*
O=C(Cc1ccc(Br)cc1)N1CCc2ccccc2C1	nt	-10%	1	8%	10µM*
CCOc1ccc(NC(=O)Cn2nc(SC)c(S(=O)(=O)c3ccccc3)c2N)cc1	nt	nt	nt	nt	-27%
SMILES	TCR act	uPA generation	IL-2 act	p53 reactivation	BRCA1 expr act
COc1ccc(CC(=O)N2CCc3ccccc32)cc1	9%[46.1 µM]	0%	1	?	8.9µM*
Cn1cc(S(=O)(=O)N2CCCCCC2)cc1C(=O)N1CCN(c2cccc(C(F)(F)F)c2)CC1	nt	nt	nt	nt	-26%
S=C(c1ccc(-c2cccc(Cl)c2)o1)N1CCOCC1	nt	-11%	-3	?	3.5µM*
CC(=O)N1CCN(C(=O)c2ccc(-c3ccccc3Cl)o2)CC1	9%	-27%	1	?	11µM*
c1ccn2cc(-c3ccc4c(c3)OCCO4)nc2c1	3%	3.2µM*	-1	0%	-67%
COc1cc2ccccc2cc1C(=O)Nc1ccc(N2CCN(C)CC2)cc1	-4%	-5%	2	20µM*	20%[1.84 µM]
O=C(O)CCCN1C(=O)/C(=C\C(Cl)=C\c2ccccc2)SC1=S	3%	5µM*	-3	-13%	-90%
COc1ccccc1NC(=O)Cn1c(=O)n(CCc2ccccc2)c(=O)c2c3c(sc21)CN(C(C)=O)CC3	nt	nt	nt	nt	-52%

Screening data as filed in PubChem BioAssay.
